Experimental findings from PMC7862700, “An all-to-all approach to the identification of sequence-specific readers for epigenetic DNA modifications on cytosine” are described below.

Experiment in all cases: DAPPL (digital affinity profiling via proximity ligation, sequencing); 10 mM Tris-HCl pH 7.5, 50 mM NaCl, 1 mM DTT, 4% glycerol, room temperature, 30 min; GST-TFs on glutathione beads, 16-mer random dsDNA library, 0.1% formaldehyde crosslink after washing; high values mean tight binding
Common to all, as to conditions: protein: recombinant; tags: N-terminal GST; dsDNA, one strand shown

The target of one assay is T1, FLI1 (Homo sapiens, UniProt Q01543 1-452).
T1 sequence: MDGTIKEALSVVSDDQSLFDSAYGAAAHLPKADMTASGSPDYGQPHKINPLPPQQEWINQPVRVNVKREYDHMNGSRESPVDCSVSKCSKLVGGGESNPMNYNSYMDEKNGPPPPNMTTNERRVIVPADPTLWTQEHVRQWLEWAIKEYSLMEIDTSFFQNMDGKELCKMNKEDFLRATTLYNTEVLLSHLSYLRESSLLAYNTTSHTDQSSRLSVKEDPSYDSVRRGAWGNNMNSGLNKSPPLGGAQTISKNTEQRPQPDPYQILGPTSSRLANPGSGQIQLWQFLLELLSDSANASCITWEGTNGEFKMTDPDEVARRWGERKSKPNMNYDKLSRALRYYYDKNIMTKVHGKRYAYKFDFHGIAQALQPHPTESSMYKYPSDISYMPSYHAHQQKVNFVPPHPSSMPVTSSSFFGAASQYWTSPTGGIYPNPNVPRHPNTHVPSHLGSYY
The procedure, abridged:
(§1)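 Human transcription factors fused to GST were expressed in yeast, captured on glutathione beads, given DNA barcodes and pooled with a GST-only negative control. Pools were incubated with 200 nmole of a 16-mer random double-stranded DNA library in Tris/NaCl/DTT/glycerol buffer at room temperature for 30 min. They were then washed, crosslinked with 0.1% formaldehyde, proximity-ligated (BsaI/T4 ligase, 1 h, 37 °C), PCR-amplified and sequenced on an Illumina NextSeq500. Binding signal is each 6-mer's read frequency for a factor divided by its frequency for the GST control.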

For the next assay, the target named is T2, ELK1 (Homo sapiens, UniProt P19419 1-428).
T2 sequence: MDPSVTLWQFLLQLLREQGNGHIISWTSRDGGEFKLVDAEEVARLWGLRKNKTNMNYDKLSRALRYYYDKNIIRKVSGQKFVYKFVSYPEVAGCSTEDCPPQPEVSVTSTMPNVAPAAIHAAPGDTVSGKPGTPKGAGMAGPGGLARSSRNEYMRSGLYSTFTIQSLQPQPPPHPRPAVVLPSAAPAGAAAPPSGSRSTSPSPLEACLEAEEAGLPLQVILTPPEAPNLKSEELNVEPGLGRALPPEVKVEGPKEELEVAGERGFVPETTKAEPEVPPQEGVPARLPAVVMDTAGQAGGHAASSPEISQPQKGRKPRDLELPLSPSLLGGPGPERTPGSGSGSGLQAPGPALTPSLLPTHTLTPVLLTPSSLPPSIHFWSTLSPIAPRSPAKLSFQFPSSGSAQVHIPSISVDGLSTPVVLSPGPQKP
Put shortly: as §1

The target of a further assay is T3, GABPA (Homo sapiens, UniProt Q06546 1-454).
T3 sequence: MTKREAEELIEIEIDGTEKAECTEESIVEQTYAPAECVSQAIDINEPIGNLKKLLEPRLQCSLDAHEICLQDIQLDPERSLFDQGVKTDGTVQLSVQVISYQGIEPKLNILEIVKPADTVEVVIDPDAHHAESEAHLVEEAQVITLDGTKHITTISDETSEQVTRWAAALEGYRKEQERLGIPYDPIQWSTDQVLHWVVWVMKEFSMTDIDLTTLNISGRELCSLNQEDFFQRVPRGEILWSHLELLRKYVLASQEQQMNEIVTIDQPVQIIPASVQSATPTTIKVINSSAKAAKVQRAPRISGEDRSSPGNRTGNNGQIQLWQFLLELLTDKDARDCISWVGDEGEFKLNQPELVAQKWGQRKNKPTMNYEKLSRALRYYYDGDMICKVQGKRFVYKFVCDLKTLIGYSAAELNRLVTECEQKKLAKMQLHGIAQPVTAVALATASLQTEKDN
The procedure, abridged:
as §1

Another assay has as its target T4, ERG (Homo sapiens, UniProt P11308 1-479).
T4 sequence: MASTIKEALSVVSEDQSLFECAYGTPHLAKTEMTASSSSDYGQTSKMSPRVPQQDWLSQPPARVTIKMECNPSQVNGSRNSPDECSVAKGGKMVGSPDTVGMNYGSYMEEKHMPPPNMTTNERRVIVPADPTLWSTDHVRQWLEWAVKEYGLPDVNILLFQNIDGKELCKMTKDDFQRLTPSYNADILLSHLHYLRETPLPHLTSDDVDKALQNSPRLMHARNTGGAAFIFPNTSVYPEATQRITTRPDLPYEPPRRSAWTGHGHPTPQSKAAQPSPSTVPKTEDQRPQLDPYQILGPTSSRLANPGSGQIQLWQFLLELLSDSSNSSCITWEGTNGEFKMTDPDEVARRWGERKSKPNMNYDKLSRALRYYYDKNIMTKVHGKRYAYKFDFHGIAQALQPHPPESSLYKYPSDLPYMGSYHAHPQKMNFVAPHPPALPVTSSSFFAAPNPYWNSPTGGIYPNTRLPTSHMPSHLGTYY
Put shortly: as §1

The target of a further assay is ELF1 (Homo sapiens, UniProt P32519 1-619). Put shortly:
as §1

The target of a further assay is T5, EHF (Homo sapiens, UniProt Q9NZC4 1-300).
T5 sequence: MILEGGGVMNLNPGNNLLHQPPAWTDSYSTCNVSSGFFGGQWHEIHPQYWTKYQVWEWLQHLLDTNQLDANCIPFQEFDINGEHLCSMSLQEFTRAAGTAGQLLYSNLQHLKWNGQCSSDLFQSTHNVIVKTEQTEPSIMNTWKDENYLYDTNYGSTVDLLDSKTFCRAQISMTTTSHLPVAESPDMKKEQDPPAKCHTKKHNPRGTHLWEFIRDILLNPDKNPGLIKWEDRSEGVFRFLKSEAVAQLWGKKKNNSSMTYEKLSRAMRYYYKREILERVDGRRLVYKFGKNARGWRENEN
The procedure, abridged: as §1

Another assay has as its target SPIB (Homo sapiens, UniProt Q01892 1-262). Put shortly: as §1
The next assay has as its target T6, ELK3 (Homo sapiens, UniProt P41970 1-407).
T6 sequence: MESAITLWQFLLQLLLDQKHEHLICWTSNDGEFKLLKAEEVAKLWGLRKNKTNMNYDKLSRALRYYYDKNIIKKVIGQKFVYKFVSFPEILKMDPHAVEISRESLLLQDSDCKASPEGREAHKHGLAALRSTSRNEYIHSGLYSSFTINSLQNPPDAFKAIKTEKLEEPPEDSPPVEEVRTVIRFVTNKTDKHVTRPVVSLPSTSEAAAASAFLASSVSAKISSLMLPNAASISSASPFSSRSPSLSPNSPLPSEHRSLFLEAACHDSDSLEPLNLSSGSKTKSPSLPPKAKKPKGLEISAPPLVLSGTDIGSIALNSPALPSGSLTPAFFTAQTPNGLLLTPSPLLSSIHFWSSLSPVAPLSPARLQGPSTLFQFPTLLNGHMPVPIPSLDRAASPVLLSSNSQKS
Put shortly:
as §1

Another assay has as its target T7, SPIC (Homo sapiens, UniProt Q8N5J4 1-248).
T7 sequence: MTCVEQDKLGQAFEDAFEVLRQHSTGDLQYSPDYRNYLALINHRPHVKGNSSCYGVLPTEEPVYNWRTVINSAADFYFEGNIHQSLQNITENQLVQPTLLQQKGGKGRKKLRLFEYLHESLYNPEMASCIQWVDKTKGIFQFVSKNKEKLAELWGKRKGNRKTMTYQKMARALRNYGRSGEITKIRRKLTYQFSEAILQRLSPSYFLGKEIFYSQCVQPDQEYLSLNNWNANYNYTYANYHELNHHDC
The procedure, abridged: as §1

SPIB, sequence (Q01892 whole entry): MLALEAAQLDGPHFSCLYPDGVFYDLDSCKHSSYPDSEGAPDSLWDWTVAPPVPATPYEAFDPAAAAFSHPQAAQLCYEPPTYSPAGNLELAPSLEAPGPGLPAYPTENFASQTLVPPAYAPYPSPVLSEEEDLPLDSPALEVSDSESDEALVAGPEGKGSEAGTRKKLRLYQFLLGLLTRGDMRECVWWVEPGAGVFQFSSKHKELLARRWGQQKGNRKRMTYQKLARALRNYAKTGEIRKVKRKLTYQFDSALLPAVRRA
ELF1, sequence (P32519 whole entry): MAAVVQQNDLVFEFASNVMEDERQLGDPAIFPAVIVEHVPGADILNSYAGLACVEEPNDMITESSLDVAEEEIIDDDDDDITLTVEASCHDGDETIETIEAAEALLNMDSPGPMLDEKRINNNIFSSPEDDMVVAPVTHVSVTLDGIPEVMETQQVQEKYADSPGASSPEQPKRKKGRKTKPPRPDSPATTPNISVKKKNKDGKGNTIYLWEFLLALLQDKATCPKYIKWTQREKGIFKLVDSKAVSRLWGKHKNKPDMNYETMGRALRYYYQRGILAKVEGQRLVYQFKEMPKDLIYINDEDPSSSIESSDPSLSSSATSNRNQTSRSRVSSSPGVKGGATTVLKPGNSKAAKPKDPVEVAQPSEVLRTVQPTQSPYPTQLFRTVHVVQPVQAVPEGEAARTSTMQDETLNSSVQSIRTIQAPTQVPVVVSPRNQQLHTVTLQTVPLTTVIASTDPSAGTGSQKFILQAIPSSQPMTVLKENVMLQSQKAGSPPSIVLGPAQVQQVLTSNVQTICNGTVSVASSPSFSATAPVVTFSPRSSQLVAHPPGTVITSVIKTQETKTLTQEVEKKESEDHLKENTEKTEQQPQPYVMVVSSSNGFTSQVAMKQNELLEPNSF

On to CGTTGC, for which the binding signal with FLI1 is 1.09 fold enrichment (6-mer frequency, TF over GST control); with ELK1 it was 1.19 fold enrichment (6-mer frequency, TF over GST control); with GABPA, 1.04 fold enrichment (6-mer frequency, TF over GST control); in the assay with ERG it was 1.06 fold enrichment (6-mer frequency, TF over GST control); with ELF1, 1.11 fold enrichment (6-mer frequency, TF over GST control); in the assay with EHF, 1.07 fold enrichment (6-mer frequency, TF over GST control). Further, the binding signal with SPIB was 1.18 fold enrichment (6-mer frequency, TF over GST control); in the assay with ELK3 it was 1.04 fold enrichment (6-mer frequency, TF over GST control); with SPIC, 1.25 fold enrichment (6-mer frequency, TF over GST control).
